TDP1 cell CPT: growth inhibition of DT40 Tdp1-/-;hTDP1 cells with camptothecin (screen for TDP1 inhibitors). 420,000 tested, 12% active. Potency, µM (titrated, usually from 46.2 µM), without a hit: at the top dose activity change, negative = growth inhibition, usual class: inhibitors. chicken DT40 Tdp1-/-;hTDP1 cells + 20 nM CPT, ATP luminescence, 48 h. AID 686979; also: potency is read from the fitted curve at half-maximal effect; nearly all actives have a fitted effect of over 55% in size
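Chicken DT40 Tdp1-/- cells complemented with human TDP1, 400 cells/well, exposed to compounds plus 20 nM camptothecin for at least 48 h at 37 C; viability read as ATP content by CellTiter-Glo luminescence.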
RORg inh: ROR gamma (mouse) transcription inhibition | P51450 | AID 2551 | Drosophila S2 Gal4-RORgamma UAS-luciferase reporter, 20 h | 310,000 tested, 5.4% active | Potency, µM (series often up to 53.6 µM), without a hit: top-dose activity change, negative = inhibition, usual class: inhibitors; also: potency is read from the fitted curve at half-maximal effect; nearly all actives have a fitted effect of over 60% in size
Target sequence (P51450 whole entry, looked up, the tested form may be a part): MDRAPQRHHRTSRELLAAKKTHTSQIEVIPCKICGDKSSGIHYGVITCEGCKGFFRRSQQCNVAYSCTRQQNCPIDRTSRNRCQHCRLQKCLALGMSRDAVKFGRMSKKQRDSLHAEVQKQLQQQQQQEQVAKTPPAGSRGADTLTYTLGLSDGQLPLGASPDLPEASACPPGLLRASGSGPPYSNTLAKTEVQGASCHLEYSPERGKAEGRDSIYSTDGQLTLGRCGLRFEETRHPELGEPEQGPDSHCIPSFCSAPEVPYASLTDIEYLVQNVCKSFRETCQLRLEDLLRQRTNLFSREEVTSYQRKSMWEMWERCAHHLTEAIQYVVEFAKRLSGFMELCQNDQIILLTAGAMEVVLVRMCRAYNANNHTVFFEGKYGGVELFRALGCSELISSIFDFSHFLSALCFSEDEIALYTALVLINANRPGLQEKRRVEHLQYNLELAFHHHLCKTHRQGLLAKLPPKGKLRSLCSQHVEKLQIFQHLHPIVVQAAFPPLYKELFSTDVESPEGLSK
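Luciferase reporter read in Schneider cells carrying Gal4-RORγ (mouse) and UAS-Photinus luciferase; cells given compound 1 h before 700 uM copper sulfate induction, then incubated 20 h at ambient temperature.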
VP16 counter: counter-screen for ROR gamma inhibitors: Gal4-VP16 reporter. Potency, µM (doses to about 53.6 µM), without a hit: at the top dose activity, negative = inhibition, most hits filed as inhibitors. Drosophila S2 Gal4-VP16 UAS-luciferase, luminescence, 20 h. 310,000 tested, 3.5% active;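 also: Gal4-VP16 expression switched on by copper sulfate through the metallothionein promoter; potency is read from the fitted curve at half-maximal effect; nearly all actives have a fitted effect of over 50% in size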
LDHA block: blocks human lactate dehydrogenase A; P00338; purified LDHA, NADH/diaphorase-resazurin fluorescence; active compounds read low; activity change, % (values are at about 110 or 230 µM); 480,000 tested, 0.15% active; AID 1347041; in the data active = activity change below about -30%; inconclusive = mostly about -25% to -30%;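 also: plate controls were DMSO wells for no effect and wells without enzyme for full effect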
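LDH5 2 nM; NADH 0.06 mM, pyruvate 0.2 mM; 200 mM Tris pH 7.4, EDTA, Tween-20; 5 min RT. Detection: diaphorase 0.133 mg/mL + resazurin 37 µM, fluorescence ex540/em590 at 0 and 20 min; normalized to enzyme-free and DMSO wells.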
DT40 TDP1 no CPT: qHTS for Inhibitors of human tyrosyl-DNA phosphodiesterase 1 (TDP1): qHTS in cells in absence of CPT | DT40 Tdp1-/- hTDP1 cells, no CPT, ATP luminescence, 48 h | Potency, µM (doses to about 46.2 µM), inactives show top-dose activity change, negative = growth inhibition, hits mostly inhibitors | 420,000 tested, 15% active; also: potency is read from the fitted curve at half-maximal effect; nearly all actives have a fitted effect of over 55% in size
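Luminescent ATP content (CellTiter-Glo) served as the growth readout. Knockout chicken DT40 cells expressing human TDP1 were exposed to compounds without camptothecin for a minimum 48 hr at 37 °C.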
IL1B secr inh: inflammasome signaling inhibition, IL-1 beta readout; THP-1 LPS/ATP IL-1B secretion, AlphaLISA, 16 h; active compounds read low; activity change, % at 57.5 µM; 360,000 tested, 4.7% active; in the data active = activity change below about -50%; inconclusive = mostly about -30% to -49%
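Secreted IL-1B measured by AlphaLISA bead assay after 16 h compound exposure of THP-1 cells; compounds (final up to 57.5 uM) added 1 h before LPS (250 ng/mL) and ATP (1.25 mM) stimulation; lower signal means less secretion.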
Starred values were filed as active, the others as inactive; u = inconclusive; x = not tested or not shown; ! = a repeat was not active; [ ] = another dose, or the depositor's remark. Rows were chosen to be rich in hits. Some 18% of all compounds tested hit in one or more screens of this group. Unless noted, calls follow the shape of the dose curve; as a rule, active = well fitted curve in the direction sought with a large enough effect; inconclusive = small, poorly fitted or top-dose-only effect, or another doubt; inactive = no such curve, though single readings can be large; an effect the other way counts as inactive or inconclusive. Unless noted, % is scaled to controls: 0 for no effect and ±100 for the full control effect.

SMILES | TDP1 cell CPT | RORg inh | VP16 counter | LDHA block | DT40 TDP1 no CPT | IL1B secr inh
COc1ccccc1/C=C1\C(=O)NC(=S)N(c2ccccc2)C1=O | -1% | -21% | 3% | -24 | 20% | 0
CC1CCC(C(C)C)C(OC(=O)c2ccccc2N)C1 (stereo unspecified) | u | 45% | u | x | u | x
C=CC[C@]1(O)CC[C@H]2[C@@H]3CCC4=CC(=O)CCC4=C3C=C[C@@]21C | 13µM* | 23% | 1% | x | 7.5µM* | x
CN(C)[C@@H]1C(=O)C(C(N)=O)=C(O)[C@@]2(O)C(=O)C3=C(O)c4c(O)ccc(Cl)c4[C@@](C)(O)[C@H]3C[C@@H]12 | 15µM*! | -21% | -9% | 15 | u | -4
CCc1ccc(NC(=O)c2ccc(F)c(S(=O)(=O)N3CCC4(CC3)OCCO4)c2)cc1 | u | x | x | 4 | 21µM* | x
COc1cccc(C2SCC(=O)Nc3[nH]ncc32)c1 (stereo unspecified) | x | x | x | -3 | x | x
Fc1ccc2c(c1)nnn2C1CCN(Cc2c(Cl)cccc2Cl)CC1 | 18µM* | u | -26% | -3 | 18µM* | -3
O=c1[nH]c2ccccc2c(=O)n1-c1ccc(Cl)cc1Cl | 16µM* | 12% | 9% | -5 | 18µM* | -9
CC1(C)C(=O)CC[C@@]2(C)C1=CCC1C2CC[C@]2(C)C(=O)CCC12 (stereo partly specified) | 16µM* | x | x | -7 | u | 11
c1ccc2sc(C3(NCC4CC4)CCCCC3)cc2c1 | 16µM* | x | x | x | 13µM* | x
CC(C(N)=O)N1CC=C(c2c[nH]c3ccccc23)CC1 (stereo unspecified) | x | x | x | 5 | x | x
CCn1nc(-c2cccs2)nc2c(=O)n(C)c(=O)nc1-2 | 0.58µM* | 0.79µM* | 1.3µM* | 31 | 1.2µM* | -68*
C[S+](CC[C@H](N)C(=O)O)C[C@H]1O[C@@H](n2cnc3c(N)ncnc32)[C@H](O)[C@@H]1O (stereo partly specified) | u | 22% | -2% | -11 | u | -1
CSCC[C@H](NC(=O)[C@H](Cc1ccccc1)NC(=O)CNC(=O)CNC(=O)[C@@H](N)Cc1ccc(O)cc1)C(=O)O | 0%[4.12 µM] | x | x | x | -2%[4.12 µM] | x
COC(=O)C12OCC34C(CC5C(C)=C(O)C(=O)CC5(C)C3C(O)C1O)OC(=O)C(OC(=O)/C=C(\C)C(C)C)C24 (stereo unspecified) | 0.041µM* | x | x | -3 | 0.058µM* | -98*
COc1ccc(NC(=S)N2Cc3ccccc3-n3nncc3C2)c(OC)c1 | u | x | x | -7 | 12µM* | 20
CCc1ccc([C@H]2[C@@H]3C(=O)C[C@@H]4C(=O)N(Cc5ccccc5)C(=O)[C@@H]4[C@@H]3CN2S(=O)(=O)c2ccc(C)cc2)cc1 | u | x | x | 0 | u | -15
O=Nc1c(O)c2ccccc2c2ccccc12 | 1.8µM* | x | x | 20 | 3.3µM* | -76*
COc1cc(CN=C(C)c2c(O)n(C3CCCCC3)c(=O)[nH]c2=O)cc(OC)c1 | u | 16% | -7% | 0 | 23µM* | -23
CNC(=O)NC(=O)C(C)Cl (stereo unspecified) | x | x | x | 1 | x | x
CCCc1nc2ccccc2c(=O)n1-c1cccc(OC)c1 | 18µM* | 4% | -6% | -8 | u | -15
C[n+]1cc(P(=S)(c2ccccc2)c2ccccc2)n2ccccc21 | x | x | x | -15 | x | x
O=[N+]([O-])c1c(Cl)c(Cl)c(Cl)c(Cl)c1Cl | -2% | 21% | 0% | -8 | u | -21
COC(=O)C(O)(c1ccc(NC(=S)NC(=O)c2ccc(Cl)cc2Cl)c(C)c1)C(F)(F)F (stereo unspecified) | u | 8.9µM* | u | -9 | 21µM* | -21
Cc1ccc(NC(=O)COC(=O)/C=C/c2ccco2)cc1S(=O)(=O)N(C)C | -2% | 4% | u | 2 | 0% | 31
SMILES | TDP1 cell CPT | RORg inh | VP16 counter | LDHA block | DT40 TDP1 no CPT | IL1B secr inh
Cc1ccc(-n2c(/C=C/c3ccc4c(c3)OCO4)nc3ccccc3c2=O)cc1 | x | 12% | -9% | x | x | x
Cc1[nH]c2ccccc2c1CN(C)C | u | 9% | -2% | x | u | x
COP(=S)(OC)Oc1ccc(S(=O)(=O)N(C)C)cc1 | 9% | 33%[10 µM] | -3% | x | 5% | x
COC(=O)[C@@H]1C[C@H]2CC[C@H](O)C[C@H]2N1CC1CC1 | x | 5% | 10% | x | x | x
C[C@H]1[C@@H](OC(=O)CCC(=O)O)O[C@@H]2OC3(C)CC[C@H]4[C@H](C)CC[C@@H]1[C@@]24OO3 | 0.12µM* | x | x | x | 0.11µM* | x
CC[C@@]1(c2ccc(N)cc2)CCC(=O)NC1=O | x | 2%[16.9 µM] | 3%[17 µM] | x | x | x

Screening data: PubChem, National Center for Advancing Translational Sciences (NCATS)
